High-throughput results deposited in PubChem BioAssay by National Center for Advancing Translational Sciences (NCATS).
KB-V1 cytotox – kills drug-selected multidrug resistant KB-V1 cells; Potency, µM (highest dose often 46.1 µM), hits mostly cytotoxic; 400,000 compounds, 3.4% hits; KB-V1 MDR cells viability, CellTiter-Glo, 72 h; note: nearly all actives have a fitted effect of over 60% in size
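Cytotoxicity toward P-gp-expressing KB-V1 cells was determined as loss of CellTiter-Glo luminescence after 72 h at 37 degrees C. Compounds were tested in quantitative HTS format across a concentration range, with curves fitted to normalized data.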
KB-3-1 cytotox – kills parental KB-3-1 adenocarcinoma cells; 400,000 compounds, 1.4% hits; Potency, µM (highest dose often 46.1 µM), hits mostly cytotoxic; KB-3-1 viability, CellTiter-Glo ATP luminescence, 72 h; note: nearly all actives have a fitted effect of over 60% in size
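Parental KB-3-1 viability, qHTS format: 72 h compound exposure, 37 °C; CellTiter-Glo; media-only wells and DMSO plates as controls; concentration-effect fits on corrected data.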
MCF10A rereplic – induces DNA re-replication in MCF 10a normal breast cells | Potency, µM (series often up to 46.1 µM), usual class: activators | 350,000 compounds, 2.9% hits | MCF 10A DNA re-replication, Hoechst nuclear intensity, 48 h | AID 624296; note: nearly all actives have a fitted effect of over 50% in size
HT1080 IDH1KD tx – kills HT-1080 cells with IDH1 knockdown. HT-1080 IDH1 knockdown viability, ATP luminescence, 48 h. Potency, µM (titrated, usually from 46.1 µM), usual class: cytotoxic. 360,000 compounds, 2% hits
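Knockdown cells (IDH1KD HT-1080) received compounds 2 h after plating at 750 cells/well and were kept 48 h at 37 °C in 5% FBS RPMI. A CellTiter-Glo luminescence read gave % activity for curve fitting.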
HT1080NT lethal – kills 2HG-producing HT-1080-NT fibrosarcoma cells; HT-1080-NT fibrosarcoma viability, CellTiter-Glo ATP luminescence, 48 h; Potency, µM (doses to about 46.1 µM), usual class: cytotoxic; 360,000 compounds, 1.6% hits;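 note: NT is the 2HG producing partner of a matched IDH1 knockdown line; nearly all actives have a fitted effect of over 55% in size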
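A 48-hour cytotoxicity screen used HT-1080-NT cells plated 2 hours before compound delivery. ATP-based CellTiter-Glo luminescence measured viability, normalized to DMSO and no-cell controls.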
SW480 rereplic – DNA re-replication induction in SW480 cells; SW480 DNA re-replication, Hoechst DNA content imaging, 48 h; Potency, µM (doses to about 46.1 µM), most hits filed as activators; 340,000 compounds, 1.8% hits; note: nearly all actives have a fitted effect of over 55% in size
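250 cells/well; 23 nL cpd via pin tool; 48 hr, 37 C, 5% CO2; Hoechst 40 min; imager read of total nuclear intensity, ex 405/em 500-530 nm.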
Large screens that a line does not name were inactive. Compounds with a hit are over-represented: about 7.9% of the library has one in this group of screens. Calls come from the whole dose curve; as a rule, active = well fitted curve in the direction sought with a large enough effect; inconclusive = small, poorly fitted or top-dose-only effect, or another doubt; inactive = no such curve, though single readings can be large; an effect the other way counts as inactive or inconclusive.

O=C(NC(Cc1c[nH]c2ccccc12)C(=O)Nc1ccc(OC(F)(F)F)cc1)c1cccs1 (centres undefined)	KB-V1 cytotox inconclusive, KB-3-1 cytotox 12µM, MCF10A rereplic inconclusive, HT1080 IDH1KD tx 21µM, HT1080NT lethal inconclusive, SW480 rereplic inconclusive
Cc1ccc(C(=O)C2CCN(CC(=O)Nc3ccc4c(c3)OCCO4)CC2)cc1	KB-V1 cytotox 11.6µM
O=C1CC(Sc2nnc(-c3ccccc3O)o2)C(=O)N1c1ccccc1 (centres undefined)	HT1080 IDH1KD tx 4.47µM, HT1080NT lethal inconclusive
COc1cc(OC)cc(C(=O)NCc2ccc3[nH]c(C)cc3c2)c1	MCF10A rereplic 0.65µM
CC(C)n1c(=N)c(C(=O)NCc2ccccc2)cc2c(=O)n3ccccc3nc21	none (no result: MCF10A rereplic, HT1080 IDH1KD tx, HT1080NT lethal, SW480 rereplic)
CCCc1cc(=O)oc2c(C)c(O[C@@H]3O[C@H](CO)[C@@H](O)[C@H](O)[C@H]3O)ccc12	KB-V1 cytotox inconclusive
Cc1cc(C)c(S(=O)(=O)ON2C(=O)c3ccccc3C2=O)cc1C	MCF10A rereplic 7.3µM, HT1080 IDH1KD tx 10µM, HT1080NT lethal inconclusive, SW480 rereplic inconclusive
Cc1cc2cc(CNC(=O)Cc3cccs3)ccc2n1C	none
Cc1c(Br)cnn1C(C)C(=O)N1CCN(c2ccc(F)cc2)CC1 (centres undefined)	KB-V1 cytotox inconclusive
Fc1ccc(C2=NN(c3ccccc3)C(c3ccco3)C2)cc1 (centres undefined)	MCF10A rereplic inconclusive, SW480 rereplic 6.51µM
COc1ccccc1CCn1cnc(-c2ccc(Br)cc2)c1C(C)C	KB-V1 cytotox inconclusive, KB-3-1 cytotox inconclusive, HT1080 IDH1KD tx 23µM, HT1080NT lethal 23µM (no result: MCF10A rereplic, SW480 rereplic)
CCCCCCCCCCS(=O)(=O)N/N=C/c1ccc(O)cc1	HT1080 IDH1KD tx inconclusive, HT1080NT lethal inconclusive
C#CCOCCOCCOCCNc1nc(N2CCN(C(=O)CCCCCCCCCCNC(=O)Cn3cc(C[C@@H](C)O)nn3)CC2)nc(N2CCN(C(=O)CCCCCCCCCCNC(=O)[C@H](CO)n3cc(CCCSC)nn3)CC2)n1	KB-V1 cytotox inconclusive, MCF10A rereplic 6.5µM, HT1080 IDH1KD tx inconclusive
COc1ccc(C2Oc3ccccc3C3=C2C(c2cccs2)n2ncnc2N3)cc1 (centres undefined)	KB-V1 cytotox 5.8µM, KB-3-1 cytotox 5.8µM, MCF10A rereplic inconclusive, HT1080 IDH1KD tx 8.2µM, HT1080NT lethal inconclusive, SW480 rereplic inconclusive
O=C1N/C(=N/N=C/c2ccc(O)cc2)SC1Cc1ccccc1 (centres undefined)	none
O=C(Nc1ccc(F)cc1F)C1CCN(c2ncccn2)CC1	none (no result: MCF10A rereplic, HT1080 IDH1KD tx, HT1080NT lethal, SW480 rereplic)
COc1ccc(NC(=O)N(Cc2cc3cc(C)ccc3[nH]c2=O)CC2CCCO2)cc1 (centres undefined)	MCF10A rereplic inconclusive, SW480 rereplic inconclusive
CN(c1ccccc1)S(=O)(=O)c1cccc(C(=O)Nc2nccs2)c1	KB-V1 cytotox inconclusive
COc1ccc(S(=O)(=O)N2CCCCCC2)cc1C(=O)NCc1cccs1	KB-V1 cytotox 8.2µM
CC1=C([N+](=O)[O-])C(c2ccccc2)NC(=O)N1 (centres undefined)	SW480 rereplic inconclusive
CC(=O)Nc1cncc(-c2ccccc2F)n1	none (no result: MCF10A rereplic, SW480 rereplic)
N#CCC(=O)Nc1ccc(C(=O)OC(C(=O)Nc2cc(C(F)(F)F)ccc2Cl)c2ccccc2)cc1 (centres undefined)	KB-V1 cytotox 14.6µM, KB-3-1 cytotox inconclusive, MCF10A rereplic inconclusive, SW480 rereplic inconclusive
CNc1cc(CS(=O)c2ccccc2)nc(-c2ccccc2)n1 (centres undefined)	none
CN=C(C)c1c(O)c2ccccc2oc1=O	MCF10A rereplic inconclusive
COc1cccc(/C=N\n2c(C)nnc2C)c1OC	none
O=C1CCn2c1c(O)c1ccccc1c2=O	KB-V1 cytotox inconclusive, KB-3-1 cytotox inconclusive
O=C(NCc1ccc(Cl)cc1Cl)c1cccc(N2CCCS2(=O)=O)c1	none (no result: MCF10A rereplic, HT1080 IDH1KD tx, HT1080NT lethal, SW480 rereplic)
COc1cc(OC)c(NC(=O)CCS(=O)(=O)c2ccc3c(c2)oc(=O)n3C)cc1Cl	KB-3-1 cytotox inconclusive (no result: MCF10A rereplic, HT1080 IDH1KD tx, HT1080NT lethal, SW480 rereplic)
COC(C(=O)NC1CCCCCCC1)c1ccccc1 (centres undefined)	KB-V1 cytotox 18.4µM
CCOc1cc(C(=O)Nc2ccc3c(c2)OCO3)ccc1OC(F)F	KB-V1 cytotox 20.6µM
COc1ccccc1NC1=C(Cl)C(=O)N(c2ccccc2)C1=O	SW480 rereplic 10µM
Cc1cn([C@H]2C[C@H](O)[C@@H](/C=C/C(=O)NCCC(c3ccccc3)c3ccccc3)O2)c(=O)[nH]c1=O	none (no result: MCF10A rereplic, SW480 rereplic)
CCOC(=O)c1c(C)n(C)c2ccc(O)c(CN3CCN(C)CC3)c12	none
Cn1ncc(C(=O)N2CCN(c3ccccc3F)CC2)c1C1CCN(C(=O)OC(C)(C)C)CC1	none (no result: MCF10A rereplic, HT1080 IDH1KD tx, HT1080NT lethal, SW480 rereplic)
Cc1nnc2n(-c3ccccc3)c(=O)c3c4c(sc3n12)CC(C)CC4 (centres undefined)	KB-V1 cytotox 8.2µM
Cn1cc2ccc(-c3ccc4ncnc(NCc5cccs5)c4c3)cc2n1	none (no result: MCF10A rereplic, HT1080 IDH1KD tx, HT1080NT lethal, SW480 rereplic)
N/N=C/C(=N\Nc1ccc(Cl)cc1)C(=O)c1ccncc1	HT1080 IDH1KD tx inconclusive, HT1080NT lethal inconclusive, SW480 rereplic 10.3µM
CCOC(=O)c1nnc(-c2ccccc2)nc1Sc1ccccc1Cl	KB-3-1 cytotox inconclusive, MCF10A rereplic 6.51µM, HT1080 IDH1KD tx 20.6µM, HT1080NT lethal inconclusive, SW480 rereplic inconclusive
CCCOc1ccc(CNC(=O)c2ccc3c(c2)N(CC)CCS3)cc1	none
CC1(C)CC2(CCCN(C(=S)Nc3ccccc3)C2)CCO1 (centres undefined)	none
COc1ccc(C2=C(C)C(=O)N(Cc3ccc(C(=O)Nc4ccc(F)cc4C)cc3)S2(=O)=O)cc1	KB-3-1 cytotox 4.6µM (no result: MCF10A rereplic, HT1080 IDH1KD tx, HT1080NT lethal, SW480 rereplic)
Cc1ccc(N2C(=O)c3n[nH]c(C)c3C2c2cccnc2)cc1 (centres undefined)	none
COc1ccc(C(=O)NCCS(=O)(=O)NCc2ccc(F)cc2)cc1	SW480 rereplic 3.66µM
COc1cc2c(cc1OC)C(C)N(C(=O)c1c(C)noc1C)CC2 (centres undefined)	KB-V1 cytotox inconclusive, KB-3-1 cytotox inconclusive, MCF10A rereplic 9.2µM, HT1080 IDH1KD tx inconclusive, SW480 rereplic inconclusive
Cn1c(=O)nc2n(Cc3ccccc3)c3cccc(Cl)c3cc-2c1=O	KB-V1 cytotox 21µM
O=S(=O)(NCC1OCCc2ccccc21)c1ccc(S(=O)(=O)N2CCOCC2)cc1 (centres undefined)	KB-V1 cytotox 20.6µM
Cc1occc1C(=O)NC(C)CCc1ccccc1 (centres undefined)	MCF10A rereplic 21µM
O=C1CC=Nc2ccc([N+](=O)[O-])cc21	none (no result: MCF10A rereplic, SW480 rereplic)
O=C(CC(=O)c1ccncc1)c1ccccc1	KB-V1 cytotox 18µM
